Hit rate of the full screen: of about 5,500 compounds, about 2,000 (36%) were called active. About 18% were inconclusive and are not listed. Rule as the data show it: active = normalized growth mostly below about 0.91 (no sharp cut-off); inconclusive = no clear call, values can overlap the other calls; inactive = mostly above about 0.92. Some of the results follow.
Test: chemical genetic growth profiling, strain panel (AID 1159580);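 also: tested at 20 µM; growth read once vehicle control cultures reached saturation at 30 °C; 1 = growth at the plate median or of vehicle wells; lower values mean less growth of the strain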
Conditions: growth OD
[1] = S. cerevisiae deletion strains, locus YAL013W, strain DEP1, hits give low values
[2] = S. cerevisiae deletion strains, locus YBR229C, strain ROT2, hits give low values
[3] = S. cerevisiae deletion strains, locus YDL101C, strain DUN1, hits give low values
[4] = S. cerevisiae deletion strains, locus YDR150W, strain NUM1, hits give low values
[5] = S. cerevisiae deletion strains, locus YEL061C, strain CIN8, hits give low values
[6] = S. cerevisiae deletion strains, locus YGR078C, strain PAC10, hits give low values
[7] = S. cerevisiae deletion strains, locus YHR030C, strain SLT2, hits give low values
[8] = S. cerevisiae deletion strains, locus YJR043C, strain POL32, hits give low values
[9] = S. cerevisiae deletion strains, locus YJR075W, strain HOC1, hits give low values
[10] = S. cerevisiae deletion strains, locus YLR039C, strain RIC1, hits give low values
[11] = S. cerevisiae deletion strains, locus YLR262C, strain YPT6, hits give low values
[12] = S. cerevisiae deletion strains, locus YMR263W, strain SAP30, hits give low values
[13] = S. cerevisiae deletion strains, locus YMR307W, strain GAS1, hits give low values
[14] = S. cerevisiae deletion strains, locus YNL153C, strain GIM3, hits give low values
[15] = S. cerevisiae deletion strains, locus YNL322C, strain KRE1, hits give low values
[16] = S. cerevisiae deletion strains, locus YOL006C, strain TOP1, hits give low values
[17] = S. cerevisiae deletion strains, locus YPL055C, strain LGE1, hits give low values
[18] = S. cerevisiae deletion strains, locus YPL241C, strain CIN2, hits give low values

Measured: normalized growth

Cc1nc(-c2ccc(S(=O)(=O)N3CCN(c4ncnc5scc(-c6ccccc6)c45)CC3)s2)cs1
inactive: [1] 1.02 | [2] 1 | S. cerevisiae deletion strains, locus YCL061C, strain MRC1, hits give low values 1.01 | [3] 1 | [4] 0.936 | [5] 0.995 | [6] 1.01 | [7] 1.04 | S. cerevisiae deletion strains, locus YHR087W, strain rtc3, hits give low values 1.02 | S. cerevisiae deletion strains, locus YJL187C, strain SWE1, hits give low values 1.02 | [8] 1.01 | [9] 1.02 | [10] 1.03 | S. cerevisiae deletion strains, locus YLR058C, strain SHM2 (second series), hits give low values 1.01 | S. cerevisiae deletion strains, locus YLR085C, strain ARP6, hits give low values 1.05 | [11] 1.02 | S. cerevisiae deletion strains, locus YML094W, strain GIM5, hits give low values 1.02 | S. cerevisiae deletion strains, locus YMR219W, strain ESC1, hits give low values 1.01 | [12] 1.03 | [13] 0.952 | [14] 1 | S. cerevisiae deletion strains, locus YNL298W, strain CLA4 (second series), hits give low values 1.03 | [15] 1.01 | S. cerevisiae deletion strains, locus YNR030W, strain Alg12, hits give low values 1.01 | [16] 0.997 | [17] 0.897 | [18] 1.05 | S. cerevisiae deletion strains, locus YPR135W, strain CTF4, hits give low values 0.993

NC[C@@H]1CC[C@@H](N)[C@@H](O[C@H]2[C@H](O)[C@@H](O[C@H]3O[C@H](CO)[C@@H](O)[C@H](N)[C@H]3O)[C@H](N)C[C@@H]2N)O1
inactive: [1] 0.987 | S. cerevisiae deletion strains, locus YBR021W, strain FUR4, hits give low values 1.06 | [2] 0.959 | S. cerevisiae deletion strains, locus YCL029C, strain bik1, hits give low values 0.985 | S. cerevisiae deletion strains, locus YDL035C, strain GPR1, hits give low values 0.995 | S. cerevisiae deletion strains, locus YDL074C, strain BRE1, hits give low values 0.983 | [3] 0.952 | S. cerevisiae deletion strains, locus YDL134C, strain PPH21, hits give low values 0.993 | S. cerevisiae deletion strains, locus YDL185W, strain tfp1, hits give low values 0.984 | S. cerevisiae deletion strains, locus YDL192W, strain arf1, hits give low values 0.993 | S. cerevisiae deletion strains, locus YDR101C, strain arx1, hits give low values 1 | [4] 0.986 | S. cerevisiae deletion strains, locus YDR162C, strain NBP2, hits give low values 0.967 | S. cerevisiae deletion strains, locus YDR318W, strain mcm21, hits give low values 1.01 | S. cerevisiae deletion strains, locus YDR388W, hits give low values 1 | S. cerevisiae deletion strains, locus YDR502C, strain sam2, hits give low values 1 | [5] 0.987 | S. cerevisiae deletion strains, locus YER110C, hits give low values 0.996 | S. cerevisiae deletion strains, locus YER155C, strain BEM2, hits give low values 1 | S. cerevisiae deletion strains, locus YER167W, strain BCK2, hits give low values 0.98 | S. cerevisiae deletion strains, locus YGL078C, strain dbp3, hits give low values 0.994 | S. cerevisiae deletion strains, locus YGL086W, strain mad1, hits give low values 0.995 | S. cerevisiae deletion strains, locus YGL248W, strain PDE1, hits give low values 0.978 | [6] 0.986 | S. cerevisiae deletion strains, locus YGR135W, strain pre9, hits give low values 0.982 | S. cerevisiae deletion strains, locus YGR229C, strain SMI1, hits give low values 1.01 | S. cerevisiae deletion strains, locus YGR252W, strain gcn5, hits give low values 1.02 | [7] 0.995 | S. cerevisiae deletion strains, locus YHR079C, strain IRE1 (second series), hits give low values 1 | S. cerevisiae deletion strains, locus YHR094C, strain hxt1, hits give low values 1 | S. cerevisiae deletion strains, locus YHR129C, strain ARP1, hits give low values 0.992 | S. cerevisiae deletion strains, locus YHR200W, strain rpn10, hits give low values 0.988 | S. cerevisiae deletion strains, locus YIL066C, strain RNR3, hits give low values 0.995 | S. cerevisiae deletion strains, locus YIL073C, strain SPO22, hits give low values 0.971 | S. cerevisiae deletion strains, locus YIL125W, strain kgd1, hits give low values 0.993 | S. cerevisiae deletion strains, locus YIR030C, strain dcg1, hits give low values 0.985 | S. cerevisiae deletion strains, locus YJL095W, strain BCK1, hits give low values 0.984 | S. cerevisiae deletion strains, locus YJL134W, strain LCB3, hits give low values 0.978 | S. cerevisiae deletion strains, locus YJL168C, strain set2, hits give low values 0.995 | S. cerevisiae deletion strains, locus YJL187C, strain SWE1 (second series), hits give low values 0.977 | [8] 1.01 | [9] 0.996 | S. cerevisiae deletion strains, locus YKL009W, strain mrt4, hits give low values 0.974 | S. cerevisiae deletion strains, locus YKL068W, hits give low values 0.996 | S. cerevisiae deletion strains, locus YKL085W, strain MDH1 (second series), hits give low values 0.983 | S. cerevisiae deletion strains, locus YKL085W, strain MDH1, hits give low values 0.983 | S. cerevisiae deletion strains, locus YKL190W, strain CNB1, hits give low values 1 | S. cerevisiae deletion strains, locus YKR001C, strain vps1, hits give low values 0.994 | [10] 0.938 | S. cerevisiae deletion strains, locus YLR058C, strain SHM2, hits give low values 0.974 | S. cerevisiae deletion strains, locus YLR102C, strain apc9, hits give low values 0.993 | [11] 0.9 | S. cerevisiae deletion strains, locus YLR268W, strain sec22, hits give low values 0.986 | S. cerevisiae deletion strains, locus YLR330W, strain CHS5, hits give low values 0.981 | S. cerevisiae deletion strains, locus YLR342W, strain FKS1 (second series), hits give low values 1.01 | S. cerevisiae deletion strains, locus YLR371W, strain rom2, hits give low values 1 | S. cerevisiae deletion strains, locus YLR418C, strain cdc73, hits give low values 0.968 | S. cerevisiae deletion strains, locus YML016C, strain PPZ1, hits give low values 0.981 | S. cerevisiae deletion strains, locus YML032C, strain rad52, hits give low values 1 | S. cerevisiae deletion strains, locus YML124C, strain tub3, hits give low values 1.01 | S. cerevisiae deletion strains, locus YMR078C, strain ctf18, hits give low values 1 | S. cerevisiae deletion strains, locus YMR223W, strain ubp8, hits give low values 1.01 | [12] 0.983 | [13] 1.13 | S. cerevisiae deletion strains, locus YNL067W, strain RPL9B, hits give low values 0.981 | S. cerevisiae deletion strains, locus YNL128W, strain TEP1, hits give low values 0.98 | [14] 0.991 | S. cerevisiae deletion strains, locus YNL233W, strain BNI4, hits give low values 0.994 | S. cerevisiae deletion strains, locus YNL250W, strain rad50, hits give low values 0.983 | S. cerevisiae deletion strains, locus YNL271C, strain bni1, hits give low values 1 | S. cerevisiae deletion strains, locus YNL298W, strain CLA4, hits give low values 1.01 | S. cerevisiae deletion strains, locus YNL307C, strain MCK1, hits give low values 0.997 | [15] 0.987 | S. cerevisiae deletion strains, locus YNR052C, strain pop2, hits give low values 0.953 | [16] 0.917 | S. cerevisiae deletion strains, locus YOL012C, strain htz1 0.745 | S. cerevisiae deletion strains, locus YOL147C, strain pex11, hits give low values 1.01 | S. cerevisiae deletion strains, locus YOR061W, strain CKA2, hits give low values 0.95 | S. cerevisiae deletion strains, locus YOR069W, strain VPS5, hits give low values 0.996 | S. cerevisiae deletion strains, locus YOR136W, strain idh2, hits give low values 1 | S. cerevisiae deletion strains, locus YOR144C, strain elg1, hits give low values 1 | S. cerevisiae deletion strains, locus YOR184W, strain ser1, hits give low values 1.03 | S. cerevisiae deletion strains, locus YOR316C, strain cot1, hits give low values 0.985 | [17] 0.984 | [18] 0.991 | S. cerevisiae deletion strains, locus YPR119W, strain clb2, hits give low values 1 | S. cerevisiae deletion strains, locus YPR141C, strain kar3, hits give low values 0.966 | S. cerevisiae deletion strains, locus YPR163C, strain tif3, hits give low values 1.01 | S. cerevisiae deletion strains, locus YPR167C, strain met16, hits give low values 0.988 | S. cerevisiae deletion strains, strain wtn01, hits give low values 0.987 | S. cerevisiae strains, strain wild type, hits give low values 0.992

Reference: PubChem BioAssay AID1159580 (chemical genetic matrix, 2015)
